The panel holds about 83,000 compounds, 20% with a hit somewhere; the sample as a whole holds those more often.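 48-hour exposure, single concentration, 96-well plates; percent growth endpoint where 0 means no net growth. Active: below 10.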 A number with no mark means an inactive call. Activity calls are given as the source filed them.
Each molecule was assayed on CAKI-1 renal (assay: NCI-60 one-dose screen, 48 h (100 = growth as untreated, 0 = no growth, -100 = all killed)). Conditions: 10 µM unless noted.
For COc1cc(/C=C2\CN(S(=O)(=O)c3ccccc3)C/C(=C\c3cc(CN4CCCCC4)c(O)c(OC)c3)C2=O)cc(CN2CCCCC2)c1O, the growth was -89.2% (active).
With O=C(N/N=C/c1cc(Cl)ccc1O)c1ccccc1Nc1ccnc(C(F)(F)F)c1 the growth was 34.6%.
COc1cc(OC)c(C(=O)C(CN(C)C)CN(C)C)cc1OC gave a growth of 20.3%.
CCOc1cccc(/C=N/NC(=O)c2cccc(Nc3ccnc(C(F)(F)F)c3)c2)c1O was tested, and the growth was 18.3%.
With O=C1/C(=C/c2ccc(O)c(O)c2)COc2ccc(-c3ccccc3)cc21 the growth was 4.86% (active).
With CCN1C(=O)N(CC)C2C1NC(=S)N2/N=C/c1ccc(OC)cc1 (stereo not drawn) the growth was 32.9%.
For Cc1ccc2c(=O)cc(C(=O)Nc3sc4c(c3C(=O)NCc3cccnc3)CCCC4)oc2c1C, the growth was 90.6%.
For CCOC(=O)CC1CSC(Nc2ccccc2)=N1 (stereo not drawn), the growth was 103%.
Nn1c(=O)c(=O)[nH]c2c(cnn2-c2ccccc2)c1=O showed a growth of 94.3%.
In the case of Nc1[nH]n2cc(-c3ccc(F)cc3)nc2c1N=Nc1ccc(S(N)(=O)=O)cc1, the growth is reported as 47.4%.
With Cn1cc(-c2csc(-c3c[nH]c4ccc(F)cc34)n2)c2ccnc(Cl)c21 the growth was 69.8%.
Work on Cc1nc2c(c(=O)[nH]1)C(c1ccccc1)c1ccc3ccccc3c1O2 (stereo not drawn) yielded a growth of 30%.
In the case of C=C(C)[C@@H]1CC[C@]2(C(N)=O)CC[C@]3(C)[C@H](CC[C@@H]4[C@@]5(C)CC[C@H](OCCC#N)C(C)(C)[C@@H]5CC[C@]43C)[C@@H]12, the growth is reported as 64.5%.
